# This is a sample that favours compounds with a hit; in the whole collection about 1.7% have one here.
# FBPA coupling cs: counter-screen for Giardia aldolase inhibitors: coupling enzyme system | activity change, negative = inhibition, % at 58.2 µM, hits read low | AID 2472 | coupling enzyme system counterscreen, AmpLite Red fluorescence | 290,000 tested, 0.67% active; in the data active means activity change below about -30%
#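 Counterscreen of the coupled detection system alone, without aldolase: glyceraldehyde-3-phosphate coupling enzymes plus AmpLite Red readout. Compounds at 57.5 uM final, 10 min RT preincubation, 20 min RT reaction, fluorescence 525/598 nm.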
# USP1 inh: inhibitors of human USP1/UAF1 deubiquitinase; O94782; recombinant USP1/UAF1, Ub-Rhodamine cleavage fluorescence; Potency, µM (top dose mostly 57.1 µM), for the others: at the top dose activity change, negative = inhibition, hits mostly inhibitors; 390,000 tested, 0.23% active; AID 743255; active means well fitted inhibition curve with a large enough effect; inconclusive means small, poorly fitted or top-dose-only effect; inactive means no such curve, though single readings can be large or run the other way; further: potency means the concentration at half of the fitted maximal effect; nearly all actives have a fitted effect of over 60% in size
# Target sequence (O94782 whole entry, looked up): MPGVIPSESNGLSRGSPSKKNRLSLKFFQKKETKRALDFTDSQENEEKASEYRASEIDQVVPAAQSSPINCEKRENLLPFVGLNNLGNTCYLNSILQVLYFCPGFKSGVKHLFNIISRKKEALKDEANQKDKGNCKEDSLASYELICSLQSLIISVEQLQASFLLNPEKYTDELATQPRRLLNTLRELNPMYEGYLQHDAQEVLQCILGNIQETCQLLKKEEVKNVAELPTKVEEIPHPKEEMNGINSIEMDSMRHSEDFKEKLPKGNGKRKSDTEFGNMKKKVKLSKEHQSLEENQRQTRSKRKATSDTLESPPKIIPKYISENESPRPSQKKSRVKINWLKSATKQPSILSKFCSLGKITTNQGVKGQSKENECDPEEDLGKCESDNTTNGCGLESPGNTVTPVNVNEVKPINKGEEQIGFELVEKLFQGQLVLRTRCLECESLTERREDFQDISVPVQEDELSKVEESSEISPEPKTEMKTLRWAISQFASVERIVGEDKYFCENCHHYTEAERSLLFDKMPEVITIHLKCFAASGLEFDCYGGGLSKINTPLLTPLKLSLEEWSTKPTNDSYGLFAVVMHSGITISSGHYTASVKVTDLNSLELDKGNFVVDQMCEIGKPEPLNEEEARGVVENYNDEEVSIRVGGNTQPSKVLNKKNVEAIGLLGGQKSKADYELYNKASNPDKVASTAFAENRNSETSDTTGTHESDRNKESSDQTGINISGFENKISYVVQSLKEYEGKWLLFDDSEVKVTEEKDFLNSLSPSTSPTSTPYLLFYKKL
#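 High-throughput fluorogenic screen: 1nM USP1/UAF1 complex, Ub-Rho substrate 150nM final, 50mM HEPES pH 7.8 with 0.5mM EDTA, 0.1 mg/ml BSA, 1mM TCEP and 0.01% Tween-20.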
# Giardia killer: kills Giardia lamblia. Giardia lamblia trophozoite viability. 340,000 tested, 0.15% active. activity change, % at 7.66 µM, hits read low. AID 540267; in the data active means activity change below about -80%; inconclusive means between about -30% and that limit;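 further: parasites exposed to compound for two days anaerobically before the ATP read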
#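 Giardia lamblia trophozoites (100 cells/well) were incubated with compounds for 48 h at 37 deg C under anaerobic conditions. Viability was read as ATP content by one-step luminescence after 15-30 min at room temperature.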
# hERG WT inh: inhibitors of human wildtype KCNH2 potassium channel; Q12809; U2OS, BacMam KCNH2, thallium flux FluxOr; active compounds read low; activity change, % at 1.84 µM; 340,000 tested, 0.37% active;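 active means maximum activity change below -70%; inconclusive means maximum activity change between -70% and -50%; inactive means maximum activity change above -50%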
#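 U2OS cells were transduced with wild-type KCNH2 virus (2.03 x 10^8 / mL) for 4 h at room temperature, then cultured overnight at 37 C. Thallium flux was read with FluxOr dye. Rate constants were normalized to DMSO controls.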
# KCNH2 3.1 inh: KCNH2 3.1 (human) potassium channel inhibition. U2OS KCNH2 3.1, thallium flux FluxOr; active compounds read low. activity change, % (tested at about 1.8 µM). 340,000 tested, 0.95% active. AID 720553;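 active means maximum activity change below -70%; inconclusive means maximum activity change from -70% to -50%; inactive means maximum activity change above -50%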;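 further: thallium influx rate constant from kinetic fluorescence after stimulation buffer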
#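 FluxOr-based Tl+ influx in U2OS cells transduced with KCNH2 3.1 virus; rate constants normalized to DMSO controls.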
# Active calls of the source: *; ? = inconclusive; . = no result shown. On the % scale 0 is the no-effect control and ±100 the full control effect.
SMILES,FBPA coupling cs,USP1 inh,Giardia killer,hERG WT inh,KCNH2 3.1 inh
COc1ccc(N(CC(O)Cn2c(C)nc3ccccc32)S(=O)(=O)c2ccccc2)cc1 (configuration not stated),0,-18%,-3,18,-42
O=C(O)c1ccc(NC2=C/C(=N/S(=O)(=O)c3ccccc3)c3ccccc3C2=O)cc1,-47*,2.8µM*,-4,-13,-5
Nc1cccc(N2C(=O)c3cccc4c(N)ccc(c34)C2=O)c1,-2,28µM*,4,12,3
Cc1cccc(C(=O)NCCN2CCCC2)c1,5,-13%,-6,6,-7
O=[N+]([O-])c1ccc(NCCNCCOc2nonc2-c2ccccc2)c([N+](=O)[O-])c1,-4,-1%,-17,-46,-93*
COc1ccc(-c2ccnc3nc(-n4cccc4)nn23)cc1,3,-10%,-10,0,14
COc1cccc2sc(N3CCN(C(=O)c4ccc([N+](=O)[O-])o4)CC3)nc12,.,-12%,-87*,22,-13
O=C(NC1CC2CCC(C1)N2Cc1ccccc1)c1cccc(F)c1 (configuration not stated),4,-11%,-8,21,-2
O=C(Oc1ccc(N(Cc2cccs2)C2=NS(=O)(=O)c3ccccc32)cc1)c1ccc(Cl)cc1,-3,-18%,2,?,-99*
CC[C@@H](C)[C@H](NC(=O)OCc1ccccc1)c1nnc([C@@H](NC(=O)OCc2ccccc2)[C@@H](C)CC)o1,-5,-28%,-6,5,-86*
NC(=O)NCc1ccc(Cl)cc1,1,-8%,12,-21,-80*
Cc1cc(N2CCN(c3nc(-c4ccc([N+](=O)[O-])cc4)cs3)CC2)c2ccccc2n1,0,-15%,2,-122*,-124*
O=[N+]([O-])c1ccc(N2CCN(C(=S)c3cccc([N+](=O)[O-])c3)CC2)cc1,-10,-11%,-1,-42,-102*
Oc1ccc(-c2nc3ccccn3c2NCc2ccc3c(c2)OCO3)cc1,3,-4%,7,16,?
COc1ccc(OCC(=O)NNC(=O)CCc2ccccc2)cc1,1,-13%,8,-5,17
Cc1cccc(Cn2c(SCc3ccc(C(=O)N4CCCCCC4)cc3)nc3ccncc32)c1,.,-8%,10,.,.
CCOC(=O)/C(=C\C=C1/Sc2cc(OCC)c(OCC)cc2N1CC)C(C)=O,-8,25µM*,3,5,6
COc1ccc(CNc2ccncc2)c(OC)c1OC,.,-11%,4,-5,-13
CCCCCCCNC(=O)C1(CC2CC(c3ccc(Cl)cc3)=NO2)CCN(C(=O)CCCCCBr)CC1 (configuration not stated),5,16%,?,-89*,-83*
CCOC(=O)CSc1nc2ccc(NC(=O)c3ccccc3F)cc2s1,.,-29%,.,.,.
Oc1ccc(/C=N/NC(=S)Nc2cccnc2)c(O)c1,5,-17%,-8,-176*,-137*
COc1ccccc1NC(=O)c1sc2nc(C)c(C(=O)Nc3ccc(C)cc3C)c(-c3ccc(C)o3)c2c1N,.,32µM*,.,.,.
O=C(CNCCC1=CCCCC1)Nc1ccccc1N1CCCCC1,-42*,-13%,-5,-12,1
COc1ccc2c(c1)Cc1sc(NC(=O)c3ccccc3)nc1-2,-36*,?,15,5,-7
CCOC(=O)N/N=C\c1ccc([N+](=O)[O-])s1,1,-4%,-99*,3,-5
SMILES,FBPA coupling cs,USP1 inh,Giardia killer,hERG WT inh,KCNH2 3.1 inh
COc1ccc(NC(=O)CN2c3cccc4cccc(c34)S2(=O)=O)cc1,-31*,-24%,-5,-30,15
Cc1ccc(N(C(=O)CNC(=O)c2ccco2)C(C(=O)NC2CCCC2)c2cccnc2)cc1C (configuration not stated),0,-21%,-1,-189*,3
CSc1ncc(C(=O)NCc2ccc(C)cc2)c(-c2ccccc2)n1,.,-10%,.,.,.
CCSc1nnc(-c2sc3nnc(-c4ccccc4)c(-c4ccccc4)c3c2N)o1,-2,18µM*,-15,-16,-19
COc1ccc([N+](=O)[O-])cc1NC(=O)COC(=O)C12CC3CC(CC(O)(C3)C1)C2,.,3%,.,-18,-10
Cc1cc2nc(SCC(=O)Nc3ccccc3C(=O)O)[nH]c2cc1C,-1,-4%,23,6,-138*
Cn1cc(S(=O)(=O)N2CCCCCC2)cc1C(=O)Nc1ccc(Cl)c(C(F)(F)F)c1,.,-20%,.,.,.
CCCCCN1C(C(=O)c2ccccc2)=C(NC(=O)c2ccccc2Cl)c2ccccc2S1(=O)=O,.,-3%,.,.,.
CCOC(=O)C1(CCOc2ccccc2)CCN(Cc2ccc(O)c(OC)c2)CC1,-1,-24%,-17,?,-75*
N#Cc1ccc(-c2ccc(OCC(O)CN3CCCCC3)cc2)cc1 (configuration not stated),-1,-16%,38,55,-32
CCCCNc1c(-c2ccc(SC3CCCCC3)c(OC)c2)nc2ccc(Cl)cn12,.,-26%,-2,-29,-97*
COc1ccc(Cl)cc1NC(=O)c1ccc2c(SCC(=O)O)c3c(nc2c1)CCCC3,.,-16%,-6,-22,-2
COc1ccc(Cn2c(CCC(=O)Nc3cccc(Cl)c3)nc3cccnc32)cc1,.,-13%,.,.,.
O=C(c1ccc(Cl)cc1)C1CCCN(Cc2cccn2-c2ccccn2)C1 (configuration not stated),1,-11%,7,-109*,-105*
O=C(O)c1[nH]c2ccc([N+](=O)[O-])cc2c1-c1ccccc1,14,-19%,22,0,-194*
COc1cc(CNC2CCCCCC2)cc(OC)c1,1,-10%,-6,-5,-87*
CCCc1cc(=O)[nH]c(SCC(=O)NC2CCCc3ccccc32)n1 (configuration not stated),-38*,-17%,-11,3,3
CC1CCc2c(sc3nc(CN4CCN(S(=O)(=O)c5ccccc5[N+](=O)[O-])CC4)[nH]c(=O)c23)C1 (configuration not stated),0,-21%,-21,-12,-73*
COc1ccc(/C=C/C(=O)NC(=S)Nc2ccc(N3CCN(C(C)=O)CC3)cc2)cc1,0,-24%,-14,-174*,10
COc1cccc(CN(C)C(=O)c2cccc(S(=O)(=O)Nc3cccc(C)c3)c2)c1OC,.,-7%,-17,0,-3
CCNc1nc(NCC)nc(N/N=C/c2ccccc2)n1,1,-9%,-8,26,17
COc1ccccc1C(=O)NCC(=O)N1CCN(C/C=C/c2ccccc2)CC1,.,-11%,0,-14,-18
COc1ccc(Nc2nnc(SC(C(=O)Nc3cc(C)ccc3C)c3ccccc3)s2)cc1 (configuration not stated),0,-7%,17,1,-6
CSc1ccccc1C(=O)Nc1nc2ccccc2[nH]1,0,-6%,-5,-6,-4
COc1ccc(-c2nnc3n2N=C(c2ccc(OC)cc2OC)CS3)cc1,0,.,.,.,.
COc1ccc(C2C(=O)N(C3CCCCC3)CC(=O)N2CCC2=CCCCC2)cc1 (configuration not stated),.,-8%,.,.,.
COc1ccc(-c2[nH]ncc2C(=O)NCc2cccc(F)c2)cc1,.,2%,.,.,.
COc1cc2c(cc1NC(=O)/C=C/c1cc(OC)c(OC)c(OC)c1)oc1ccccc12,0,3%,0,-7,-87*

# Source: PubChem BioAssay (National Center for Advancing Translational Sciences (NCATS))
